Screening results as filed in PubChem.
An excerpt weighted towards active compounds, which were near 11% of everything screened.
L3MBTL1 block: qHTS Assay for the Inhibitors of L3MBTL1. AlphaScreen L3MBTL1–H3K9me1 peptide binding. Lethal(3)malignant brain tumor-like protein 1 (Homo sapiens), Q9Y468. Potency, µM (highest dose often 57.1 µM), for inactives: top-dose activity, negative = inhibition, hits mostly inhibitors. 230,000 tested, 0.66% active; note: % is set by controls: 0 for no effect and ±100 for the full control effect; nearly all actives have a fitted effect of over 60% in size
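Read-out is AlphaScreen signal from streptavidin donor and nickel chelate acceptor beads (10 ug/mL final each) bridging L3MBTL1 (50 nM) and biotinylated K9-monomethylated H3(1-15) peptide (75 nM), after 30 min compound exposure at room temperature.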
HP1b chromo inh: HTS for Inhibitors of HP1-beta Chromodomain Interactions with Methylated Histone Tails | Chromobox protein homolog 1 (Homo sapiens), P83916 | AlphaScreen HP1-beta / biotin-H3K9me3 peptide binding | Potency, µM (top dose mostly 114 µM), for inactives: at the top dose activity change, negative = inhibition, most hits filed as inhibitors | 390,000 tested, 0.56% active | AID 540317, 2011; note: nearly all actives have a fitted effect of over 70% in size
Target sequence (P83916 whole entry, looked up): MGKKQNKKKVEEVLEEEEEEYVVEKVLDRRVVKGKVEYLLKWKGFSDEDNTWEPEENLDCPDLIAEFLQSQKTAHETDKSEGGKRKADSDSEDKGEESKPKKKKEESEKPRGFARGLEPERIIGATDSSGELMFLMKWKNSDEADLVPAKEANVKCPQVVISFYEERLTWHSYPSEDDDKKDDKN
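AlphaScreen: HP1-beta (50 nM) preformed 30 min with biotin-H3(1-18)K9me3 peptide (50 nM) in PBS pH 7.4, 0.01% Tween-20. Compound added for 30 min at RT, then streptavidin donor/nickel chelate acceptor beads (10 ug/mL) for 30 min.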
G9a block: qHTS Assay for Inhibitors of Histone Lysine Methyltransferase G9a | Histone-lysine N-methyltransferase EHMT2 (Homo sapiens), Q96KQ7 | G9a H3K9 monomethylation, AlphaScreen, 2 h | Potency, µM (doses to about 102 µM), for the others: top-dose activity, negative = inhibition, actives largely listed as inhibitors | 350,000 tested, 8.8% active | AID 504332, 2011; note: % is set by controls: 0 for no effect and ±100 for the full control effect; nearly all actives have a fitted effect of over 75% in size
Target sequence (Q96KQ7 913-1193 limits assumed): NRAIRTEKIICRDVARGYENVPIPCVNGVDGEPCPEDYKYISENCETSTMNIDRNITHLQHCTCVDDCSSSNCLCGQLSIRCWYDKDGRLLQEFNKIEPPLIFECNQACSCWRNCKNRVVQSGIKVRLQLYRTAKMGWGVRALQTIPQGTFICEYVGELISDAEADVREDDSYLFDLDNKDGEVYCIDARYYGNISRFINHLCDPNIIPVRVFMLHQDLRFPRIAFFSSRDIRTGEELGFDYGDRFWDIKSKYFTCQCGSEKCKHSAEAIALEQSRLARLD
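Using a bead-based AlphaScreen, monomethylated H3K9 product from 2 h room-temperature reactions (G9a 20 nM, peptide 500 nM, SAM 20 uM) was detected with 0.5 ug/mL rabbit anti-H3K9me1 antibody.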
BAZ2B inh: qHTS Assay for Inhibitors of BAZ2B | Bromodomain adjacent to zinc finger domain protein 2B (Homo sapiens), Q9UIF8 | AlphaScreen BAZ2B-H3K14Ac peptide displacement | Potency, µM (series often up to 114 µM), for the others: at the highest dose activity change, negative = inhibition, hits mostly inhibitors | 360,000 tested, 4.4% active; note: % is set by controls: 0 for no effect and ±100 for the full control effect; nearly all actives have a fitted effect of over 60% in size
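Compounds, titrated to a top concentration of 110 uM, were incubated 30 min at room temperature with preformed BAZ2B/acetyl-K14 H3 peptide complex (50 nM each). Proximity signal was measured by AlphaScreen after 20 min with beads.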
JMJD2A Tudor: qHTS Assay for Inhibitors of JMJD2A-Tudor Domain | AID 504339, 2011 | 390,000 tested, 4.4% active | Lysine-specific demethylase 4A (Homo sapiens), O75164 | AlphaScreen JMJD2A-Tudor / H3K4me3 peptide binding | Potency, µM (highest dose often 114 µM), without a hit: at the highest dose activity change, negative = inhibition, most hits filed as inhibitors; note: % is set by controls: 0 for no effect and ±100 for the full control effect; nearly all actives have a fitted effect of over 50% in size
Starred values were filed as active, the others as inactive; [ ] = dose if it differs, or a comment. Calls come from the whole dose curve; as a rule, active = well fitted inhibition curve with a large enough effect; inconclusive = small, poorly fitted or top-dose-only effect; inactive = no such curve, though single readings can be large or run the other way. Potency is the fitted concentration of half-maximal effect.

For COC(=O)C1=C(C)Nc2[nH]c(=S)[nH]c(=O)c2C1c1ccc(O)cc1 (centres undefined) the results were L3MBTL1 block -9%, HP1b chromo inh 27%, G9a block 8.9µM*, BAZ2B inh -18% and JMJD2A Tudor inconclusive.
COc1ccc(NS(=O)(=O)c2ccc(N3CCCC3)c(NC(=S)Nc3cccc(S(=O)(=O)N(C)C)c3)c2)cc1 was read as L3MBTL1 block -11%, G9a block 1.6µM* and BAZ2B inh inconclusive.
Screening COc1ccc(N2CCN(C(CNS(=O)(=O)c3c(C)cc(C)cc3C)c3ccco3)CC2)cc1 (centres undefined) returned HP1b chromo inh -22%, G9a block 7.1µM*, BAZ2B inh 32µM* and JMJD2A Tudor 22µM*.
Screening COC(=O)c1sccc1S(=O)(=O)N(CC(=O)NCc1ccccc1)c1ccc(C)cc1 returned HP1b chromo inh 6%, G9a block 11%[59 µM], BAZ2B inh -13% and JMJD2A Tudor -16%.
CCC(C)C(=O)Nc1nc(-c2ccc3c(c2)NC(=O)CO3)cs1 (centres undefined) was read as L3MBTL1 block -13%, HP1b chromo inh inconclusive, G9a block inconclusive, BAZ2B inh -9% and JMJD2A Tudor -23%[57.1 µM].
Nc1c(/C=C2/C=CC(=O)C(O)=C2)c(=O)nc2sc(CC(=O)N3CCOCC3)nn12 was read as HP1b chromo inh inconclusive and JMJD2A Tudor 20µM*.
COc1ccc(Nc2nc(C)nc3c2nnn3Cc2ccccc2)cc1OC was read as L3MBTL1 block -7%, HP1b chromo inh 14%, G9a block -2%[59 µM], BAZ2B inh 13% and JMJD2A Tudor 3%.
Screening CCC1CCCCN1CC(C)(C)NS(=O)(=O)c1ccccc1 (centres undefined) returned L3MBTL1 block -8%, HP1b chromo inh inconclusive, G9a block 7.1µM*, BAZ2B inh inconclusive and JMJD2A Tudor 4.5µM*.
`COc1cc(OC)cc(C(=O)Oc2ccc(/C=N/Nc3nc4ccccc4s3)cc2OC)c1` gave L3MBTL1 block -6%, HP1b chromo inh 1%, G9a block 28µM*, BAZ2B inh -11% and JMJD2A Tudor -29%.
`CCn1c(SCC(=O)c2cc(C)ccc2C)nc2cc(S(=O)(=O)N3CCOCC3)ccc21` gave L3MBTL1 block -3%, HP1b chromo inh 20%, G9a block 25µM*, BAZ2B inh -9% and JMJD2A Tudor -9%.
Screening CCOc1cccc(C(=O)Nc2ccc(N(CC)CC)cc2)c1 returned L3MBTL1 block inconclusive, HP1b chromo inh inconclusive, G9a block 8.9µM*, BAZ2B inh 40µM* and JMJD2A Tudor 25µM*.
Screening O=C(O)c1ccccc1C(=O)NCc1ccc2c(c1)OCO2 returned HP1b chromo inh inconclusive, G9a block 0%, BAZ2B inh -8% and JMJD2A Tudor 32µM*.
Screening O=C(NCCCn1ccnc1)c1cccc(S(=O)(=O)Nc2ccc(F)cc2)c1 returned L3MBTL1 block 3%, HP1b chromo inh 20%, G9a block -5%, BAZ2B inh -1% and JMJD2A Tudor -28%.
Screening Cc1ccc(CNCc2cn[nH]c2-c2ccc(C)cc2)cc1 returned HP1b chromo inh 24% and JMJD2A Tudor -17%.
COC(=O)c1c(Oc2ccc(Br)cc2)nnc(-c2ccccc2)c1-c1ccccc1 was read as HP1b chromo inh 45%, G9a block 1%[59 µM], BAZ2B inh -18% and JMJD2A Tudor -13%.
Screening CCc1oc(C(=O)O)cc1COC returned L3MBTL1 block inconclusive, HP1b chromo inh 7%, G9a block 45µM*, BAZ2B inh inconclusive and JMJD2A Tudor inconclusive.
For Cc1ccc(NC(=O)C2CC(=O)n3ncnc3N2)cc1C (centres undefined) the results were L3MBTL1 block -5%, HP1b chromo inh 38%, G9a block 56µM*, BAZ2B inh -27% and JMJD2A Tudor 2%.
`c1ccc(-c2cccc(-c3ccccn3)n2)nc1` gave L3MBTL1 block inconclusive, HP1b chromo inh 31%, G9a block -11%, BAZ2B inh 18µM* and JMJD2A Tudor 20µM*.
Screening Cn1c(/N=C/c2cccs2)nc2ccccc21 returned L3MBTL1 block 2%, HP1b chromo inh -5%, G9a block 2%[12.7 µM], BAZ2B inh -12% and JMJD2A Tudor -23%.
Screening N#CC1=C(SCc2ccccc2)NC(=O)CC1c1ccc(O)cc1 (centres undefined) returned L3MBTL1 block -5%[11.4 µM], HP1b chromo inh 10%, G9a block -14%[12.7 µM], BAZ2B inh 6% and JMJD2A Tudor -12%.
`COc1ccc(-c2cc(-c3ccco3)[nH]c(=O)c2C#N)cc1OC` gave L3MBTL1 block inconclusive, HP1b chromo inh 12%, G9a block 10µM*, BAZ2B inh 56µM* and JMJD2A Tudor inconclusive.
`CCOc1cc(C2CC(=O)Nc3c2c(=O)nc(SCc2cccc(Cl)c2)n3C)ccc1O` (centres undefined) gave HP1b chromo inh 31%, G9a block -5%[59 µM], BAZ2B inh inconclusive and JMJD2A Tudor -18%.
COc1ccc(COC[C@H](C)[C@H](O[Si](C)(C)C)[C@@H](C)[C@H]2OC(=O)[C@H]2C)cc1 was read as HP1b chromo inh 25% and JMJD2A Tudor -3%.
COc1cccc(Cn2c(=O)n(-c3cccc(Cl)c3C)c(=O)c3c4c(sc32)CN(C(C)=O)CC4)c1 was read as HP1b chromo inh -5%, G9a block -5%[59 µM], BAZ2B inh -33% and JMJD2A Tudor inconclusive.
Screening CS(=O)(=O)c1ncc(Cl)c(C(=O)Nc2ccc(OC(F)F)cc2)n1 returned L3MBTL1 block -5%, HP1b chromo inh 35%, G9a block 28µM*, BAZ2B inh 5% and JMJD2A Tudor -10%.
For COc1ccc(-c2[nH]c(-c3ccc(C)cc3)nc2SCC(=O)NC2CCCC2)cc1 the results were L3MBTL1 block -21%, HP1b chromo inh -7%, G9a block 50µM*, BAZ2B inh inconclusive and JMJD2A Tudor inconclusive.
`Cc1ccc(S(=O)(=O)N2CCC(C(=O)OC(C)C(=O)N3CCOCC3)CC2)cc1` (centres undefined) gave L3MBTL1 block -3%, HP1b chromo inh 26%, G9a block -22%, BAZ2B inh 9% and JMJD2A Tudor inconclusive.
